Inconclusive results are not listed. Calls of active or inactive are those of the source. Unless noted, calls follow the shape of the dose curve; as a rule, active = well fitted curve in the direction sought with a large enough effect; inconclusive = small, poorly fitted or top-dose-only effect, or another doubt; inactive = no such curve, though single readings can be large; an effect the other way counts as inactive or inconclusive.
Key:
[1] = molecular target: Transient receptor potential cation channel subfamily V member 1 (Homo sapiens) (UniProt Q8NER1); test: HTS Assay for Compounds that Act as Enhancers of the Vanilloid Receptor 1 (AID 488979); also: 0% is about no effect
Outline: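 Calcium influx kinetics via Fluo-8 (480/520 nm) in TRPV1-expressing cells, 2000/well cultured overnight at 35.5C. Compound-alone read 3 min (agonist phase), followed by EC20 capsaicin challenge for 2 min (enhancer phase).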

[2] = molecular target: Thyrotropin receptor (Homo sapiens) (UniProt P16473); test: qHTS Assay for Antagonists of the Thyroid Stimulating Hormone Receptor (AID 488980); also: series mostly up to about 58 µM; 0% is about no effect
Outline: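 Inhibition of TSH-stimulated cAMP accumulation was quantified by homogeneous time-resolved FRET in TSHR-transfected HEK293 cells. Agonist: TSH, 4 nM final (EC80).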

[3] = molecular target: D(1A) dopamine receptor (Homo sapiens) (UniProt P21728); test: HTS Assay for Allosteric Agonists of the Human D1 Dopamine Receptor: Primary Screen for Agonists (AID 488981); also: 0% is about no effect
Outline: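 Calcium flux in an inducible, force-coupled HEK293 Trex D1 line (overnight at 30 C): agonist mode is the 180 s kinetic read after compound; potentiator mode is the following 180 s read after dopamine at EC20.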

[4] = molecular target: Thyrotropin-releasing hormone receptor (Homo sapiens) (UniProt P34981); test: qHTS for Small Molecule Agonists and Allosteric Enhancers of Human TRH Receptor: Validation Screen for Agonists (AID 493127;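 active = calcium activation more than 3 SD above the typical response in the agonist read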;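 also: intracellular calcium rise by fluo-8 fluorescence before TRH EC20 addition; 0% is about no effect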); conditions: TRH receptor agonist cell assay; at 2 µM; active compounds read high
Outline: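 Read-out: intracellular calcium release measured kinetically by FDSS (fluo-8, ex 480/em 530 nm), 1 reading/s after a 10-cycle baseline. TRHR cells, 2000/well, cultured 18 h at 33.5C, dye-loaded at room temp. Compound-evoked positive calcium signal flags agonists.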

[5] = qHTS for Inhibitors of Cell Surface uPA Generation: Validation Assay (AID 493164);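 also: RAW 264.7 macrophage cells exposed to compound for 18 h; 0% is about no effect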
Outline: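 Compounds are titrated over seven points (2.45 nM–38.3 uM final) onto pre-plated RAW 264.7 cells and incubated for 18 h. Retained intracellular ATP, measured with ATP-Lite, indicates blocked lethal factor entry.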

[6] = Validation screen for small molecules that induce DNA re-replication in SW480 colon adenocarcinoma cells (AID 504364); also: 0% is about no effect
Outline: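 Read-out: total Hoechst intensity of nuclei by fluorescence scanning imager; hits raise the fraction of nuclei with elevated DNA content. Cells received compound for 48 hr at 37 C before a 40 min stain.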

[7] = molecular target: Peptidyl-prolyl cis-trans isomerase NIMA-interacting 1 (Homo sapiens) (UniProt Q13526); test: qHTS Validation Assay to Find Inhibitors of Pin1 (AID 504536; active = well fitted inhibition curve with a large enough effect in the polarisation, with a control signal flat, not every such curve was filed as active; the % refers to the polarisation;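 also: 0% = full Pin1 enzyme wells and -100% = no-enzyme wells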)
Outline: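 Fluorescence polarization competition: compounds (titration) displace HiFluor-488-labeled Pin1-1b peptide from Pin1 (0.3 uM final) in pH 7.5 HEPES buffer with DTT, 10 min at room temperature; %Activity normalized to no-enzyme wells, curves fitted.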

[8] = molecular target: Phosphoglycerate kinase, glycosomal (Trypanosoma brucei brucei) (UniProt P07378); test: qHTS Validation Assay to Find Inhibitors of Phosphoglycerate Kinase (AID 504547);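 also: control wells lack PGK and mark full inhibition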
Outline: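 Luminescence end-point (Kinase-Glo Plus, 10 min) after a 60 min room-temperature coupled reaction. GAPDH at 100nM final supplies 1,3-BPG to PGK. Buffer: 100mM TEA pH 7.6, 5mM MgCl2, 0.01% Tween-20. Wells lacking PGK served as controls.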

[9] = molecular target: Voltage-gated inwardly rectifying potassium channel KCNH2 (Homo sapiens) (UniProt Q12809); test: qHTS Assay for Small Molecule Inhibitors of the Human hERG Channel Activity (AID 588834);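 also: top concentration of the series differs between compounds; % is scaled to controls: 0 for no effect and ±100 for the full control effect; lower thallium flux fluorescence means stronger hERG block; nearly all actives have a fitted effect of over 50% in size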
Outline: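 Homogeneous FluxOR thallium flux assay using hERG-expressing U2OS cells (BacMam). Compound treatment about 10 minutes preceded stimulation; reduced fluorescence taken as channel block.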

[10] = molecular target: Glutaminase kidney isoform, mitochondrial (Homo sapiens) (UniProt O94925); test: qHTS for Inhibitors of Glutaminase (GLS): LOPAC Validation (AID 624146); also: potency is read from the fitted curve at half-maximal effect; nearly all actives have a fitted effect of over 60% in size
Outline: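 Compounds were pin-transferred onto hKGA, after which L-glutamine (1 mM solution) and a detection mix of glutamate oxidase, HRP and Amplex Red were added. Initial and 30 min RT fluorescence reads were collected.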

[11] = qHTS of Trypanosoma Brucei Inhibitors: LOPAC Validation (AID 624147); also: 0% is about no effect
Outline: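 Activity of T. brucei pyruvate kinase was followed by Kinase-Glo Plus luminescence after the enzyme reacted 45 min at room temperature with 130 uM ADP (final) and substrate. Test compounds were added before ADP at multiple concentrations.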

[12] = molecular target: Glucagon-like peptide 1 receptor (Homo sapiens) (UniProt P43220); test: qHTS of GLP-1 Receptor Agonists: LOPAC Validation (AID 624148);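 also: luminescence from a luciferase reporter switched on by cAMP; 0% is about no effect; higher luminescence signal means agonism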
Outline: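 Agonism scored as increased luciferase luminescence driven by cAMP in HEK293 clones carrying GLP-1R. Cells settled 12 hours, received compound for 4-6 hr at 37 deg C, 5% CO2, and were read after 12 min detection reagent at RT.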

[13] = qHTS of Nrf2 Activators: LOPAC Validation (AID 624149); also: 0% is about no effect
Outline: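 AREc32_Fluc cells, 1000/well, OPTI-MEM + 5% FBS, o/n 37 deg C 5% CO2; compound pin-transfer, 24 hr 37 deg C; Steady-Glo 30 min RT, luminescence read.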

[14] = HTS Assay for Allosteric Antagonists of the Human D2 Dopamine Receptor: Hit Validation in HTRF (AID 624455); also: % is scaled to controls: 0 for no effect and ±100 for the full control effect
Outline: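 HTRF read-out; cells stably expressing D1 receptor; hits scored for inhibition of D1-mediated response. Primary screen: calcium flux, force-coupled inducible Hek293 Trex D2 line, antagonism vs EC80 dopamine.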

[15] = molecular target: Tyrosine-protein kinase Yes (Homo sapiens) (UniProt P07947); test: qHTS for small molecule inhibitors of Yes1 kinase: Primary Screen (AID 686947); also: potency is read from the fitted curve at half-maximal effect; nearly all actives have a fitted effect of over 60% in size
Outline: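 In this qHTS format, inhibition is expressed relative to DMSO controls with enzyme (maximum) and without enzyme (minimum). The 60 min room-temperature reaction uses 0.1 mM ATP, with ADP detected by luminescence.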

[16] = qHTS for small molecule inhibitors of Yes1 kinase: Counter Assay (AID 686950);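 also: no kinase present so only ADP-Glo detection of a fixed ADP amount is tested; luminescence from ADP-Glo reporting ADP in a fixed ATP and ADP mixture; series mostly up to about 77 µM; 0% = DMSO wells with ATP plus ADP and -100% = ATP-only wells without ADP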
Outline: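 ADP-Glo luminescence read after a 60 min room-temperature incubation of compound with an ATP/ADP mix (0.08 mM/0.02 mM) and no kinase, following a 20 min compound preincubation. Signal scaled between ATP+ADP (max) and 0.1 mM ATP-only (min) wells; Tris pH 7.5, Mg2+, DTT.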

[17] = molecular target: Arylsulfatase A (Homo sapiens) (UniProt P15289); test: qHTS screen for enhancers of Arylsulfatase A (ASA1): LOPAC Validation Assay (AID 720538); also: potency is read from the fitted curve at half-maximal effect
Outline: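 Cell-based enhancement test: residual ASA activity in SV40-transformed I179S patient fibroblasts is measured by pNCS turnover (0.5mM final, 14h, room temperature) following 48h compound incubation; higher fluorescence indicates activation.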

[18] = qHTS for compounds that reverse cellular toxicity of Amyloid beta (A-beta) peptide in yeast: LOPAC Validation Assay (AID 720559);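 also: plate controls were DMSO for no effect and equimolar ferric chloride plus clioquinol rescue for full effect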
Outline: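 Here, A-beta-toxic yeast grow with test compounds at 30 C for 48 hr before optical density at 600 nm is recorded; data are normalized against DMSO and the FeCl3-clioquinol control.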

[19] = qHTS for Activators of Parkin Expression: LOPAC Validation Assay (FLuc Reporter) (AID 720573; also: potency is read from the fitted curve at half-maximal effect)
Outline: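 Readout is FLuc luminescence from neuronal reporter cells (Parkin promoter, FLuc plus NLuc) after 24 h compound exposure in dose response. Values normalized to neutral DMSO and positive-control compounds.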

Transient receptor potential cation channel subfamily V member 1 (Homo sapiens), sequence (Q8NER1 whole entry, looked up): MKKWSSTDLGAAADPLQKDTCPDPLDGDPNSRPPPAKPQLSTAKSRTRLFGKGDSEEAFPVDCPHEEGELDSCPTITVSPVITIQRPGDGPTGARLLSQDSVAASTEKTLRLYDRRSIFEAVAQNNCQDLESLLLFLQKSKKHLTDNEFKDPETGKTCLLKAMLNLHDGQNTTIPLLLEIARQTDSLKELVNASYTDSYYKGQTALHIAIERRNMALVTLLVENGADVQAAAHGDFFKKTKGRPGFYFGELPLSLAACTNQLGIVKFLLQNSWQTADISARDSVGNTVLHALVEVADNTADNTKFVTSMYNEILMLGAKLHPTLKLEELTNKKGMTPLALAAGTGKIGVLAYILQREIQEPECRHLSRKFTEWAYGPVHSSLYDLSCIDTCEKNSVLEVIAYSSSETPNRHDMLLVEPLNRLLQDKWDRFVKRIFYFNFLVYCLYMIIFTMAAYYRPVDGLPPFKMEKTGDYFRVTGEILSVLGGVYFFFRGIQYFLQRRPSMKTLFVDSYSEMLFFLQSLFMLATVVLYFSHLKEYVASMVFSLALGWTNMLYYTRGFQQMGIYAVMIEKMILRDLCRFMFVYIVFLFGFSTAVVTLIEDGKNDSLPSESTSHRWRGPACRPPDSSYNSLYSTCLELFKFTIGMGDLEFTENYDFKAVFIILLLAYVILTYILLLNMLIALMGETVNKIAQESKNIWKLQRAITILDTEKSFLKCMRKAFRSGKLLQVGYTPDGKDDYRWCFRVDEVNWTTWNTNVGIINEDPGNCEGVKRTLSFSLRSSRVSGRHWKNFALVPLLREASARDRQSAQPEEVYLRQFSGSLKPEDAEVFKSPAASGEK
Thyrotropin-releasing hormone receptor (Homo sapiens), sequence (P34981 whole entry, looked up): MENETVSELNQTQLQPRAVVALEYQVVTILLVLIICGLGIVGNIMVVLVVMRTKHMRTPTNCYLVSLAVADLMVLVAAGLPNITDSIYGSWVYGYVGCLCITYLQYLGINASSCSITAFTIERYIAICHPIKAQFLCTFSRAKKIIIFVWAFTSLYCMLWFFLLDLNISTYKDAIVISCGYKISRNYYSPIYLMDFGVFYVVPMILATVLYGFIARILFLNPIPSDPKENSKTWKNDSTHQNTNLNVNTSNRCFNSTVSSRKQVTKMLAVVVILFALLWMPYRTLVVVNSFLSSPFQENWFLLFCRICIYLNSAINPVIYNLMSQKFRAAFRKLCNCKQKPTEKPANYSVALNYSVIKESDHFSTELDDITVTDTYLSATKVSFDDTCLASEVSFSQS
Glutaminase kidney isoform, mitochondrial (Homo sapiens), sequence (O94925 whole entry, looked up, canonical isoform): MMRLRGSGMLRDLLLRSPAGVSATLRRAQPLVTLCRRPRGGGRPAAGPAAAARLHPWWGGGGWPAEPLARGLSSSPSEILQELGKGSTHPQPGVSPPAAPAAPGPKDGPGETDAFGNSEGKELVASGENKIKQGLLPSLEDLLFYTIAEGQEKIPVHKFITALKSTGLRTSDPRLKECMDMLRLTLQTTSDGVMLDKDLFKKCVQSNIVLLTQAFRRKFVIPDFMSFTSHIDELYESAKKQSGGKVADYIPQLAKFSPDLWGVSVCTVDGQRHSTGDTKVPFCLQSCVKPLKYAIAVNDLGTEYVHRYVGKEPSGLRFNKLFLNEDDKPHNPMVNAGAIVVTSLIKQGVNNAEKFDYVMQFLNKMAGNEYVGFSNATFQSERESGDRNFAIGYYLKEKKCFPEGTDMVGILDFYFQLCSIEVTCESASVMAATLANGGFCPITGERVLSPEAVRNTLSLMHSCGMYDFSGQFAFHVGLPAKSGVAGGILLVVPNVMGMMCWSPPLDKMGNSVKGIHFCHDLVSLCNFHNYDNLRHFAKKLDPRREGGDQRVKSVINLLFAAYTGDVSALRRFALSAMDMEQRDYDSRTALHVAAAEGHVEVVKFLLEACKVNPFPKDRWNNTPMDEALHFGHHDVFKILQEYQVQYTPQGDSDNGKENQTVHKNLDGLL
Voltage-gated inwardly rectifying potassium channel KCNH2 (Homo sapiens), sequence (Q12809 whole entry, looked up): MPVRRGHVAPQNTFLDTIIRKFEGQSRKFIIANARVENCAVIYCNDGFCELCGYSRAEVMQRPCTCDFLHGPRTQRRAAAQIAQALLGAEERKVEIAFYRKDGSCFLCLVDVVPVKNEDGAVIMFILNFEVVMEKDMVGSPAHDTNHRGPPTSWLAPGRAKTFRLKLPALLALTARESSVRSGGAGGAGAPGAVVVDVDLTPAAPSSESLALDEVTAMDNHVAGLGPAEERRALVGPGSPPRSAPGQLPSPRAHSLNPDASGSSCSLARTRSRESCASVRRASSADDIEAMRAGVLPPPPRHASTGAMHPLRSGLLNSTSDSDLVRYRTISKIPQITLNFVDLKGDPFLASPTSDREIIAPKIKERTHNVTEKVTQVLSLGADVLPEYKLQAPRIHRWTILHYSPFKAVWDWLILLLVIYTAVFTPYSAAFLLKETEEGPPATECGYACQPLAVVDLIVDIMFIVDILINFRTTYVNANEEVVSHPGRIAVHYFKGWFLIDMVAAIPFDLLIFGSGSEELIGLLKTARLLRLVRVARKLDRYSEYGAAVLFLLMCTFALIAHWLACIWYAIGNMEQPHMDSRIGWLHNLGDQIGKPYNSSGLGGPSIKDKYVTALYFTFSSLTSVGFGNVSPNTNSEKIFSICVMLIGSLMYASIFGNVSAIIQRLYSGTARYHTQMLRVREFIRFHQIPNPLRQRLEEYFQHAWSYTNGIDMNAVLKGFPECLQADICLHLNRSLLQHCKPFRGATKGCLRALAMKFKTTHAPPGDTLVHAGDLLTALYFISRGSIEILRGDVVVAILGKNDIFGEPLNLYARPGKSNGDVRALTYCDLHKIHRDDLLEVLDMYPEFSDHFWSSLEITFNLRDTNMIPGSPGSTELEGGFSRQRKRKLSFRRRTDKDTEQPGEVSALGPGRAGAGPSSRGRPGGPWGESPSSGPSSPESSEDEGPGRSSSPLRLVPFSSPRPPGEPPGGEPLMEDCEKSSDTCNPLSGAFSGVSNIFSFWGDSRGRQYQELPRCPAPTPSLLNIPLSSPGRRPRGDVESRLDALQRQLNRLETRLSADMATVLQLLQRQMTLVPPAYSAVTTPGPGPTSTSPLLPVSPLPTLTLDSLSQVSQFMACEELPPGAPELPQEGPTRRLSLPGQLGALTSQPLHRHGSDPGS
Phosphoglycerate kinase, glycosomal (Trypanosoma brucei brucei), sequence (P07378 whole entry, looked up): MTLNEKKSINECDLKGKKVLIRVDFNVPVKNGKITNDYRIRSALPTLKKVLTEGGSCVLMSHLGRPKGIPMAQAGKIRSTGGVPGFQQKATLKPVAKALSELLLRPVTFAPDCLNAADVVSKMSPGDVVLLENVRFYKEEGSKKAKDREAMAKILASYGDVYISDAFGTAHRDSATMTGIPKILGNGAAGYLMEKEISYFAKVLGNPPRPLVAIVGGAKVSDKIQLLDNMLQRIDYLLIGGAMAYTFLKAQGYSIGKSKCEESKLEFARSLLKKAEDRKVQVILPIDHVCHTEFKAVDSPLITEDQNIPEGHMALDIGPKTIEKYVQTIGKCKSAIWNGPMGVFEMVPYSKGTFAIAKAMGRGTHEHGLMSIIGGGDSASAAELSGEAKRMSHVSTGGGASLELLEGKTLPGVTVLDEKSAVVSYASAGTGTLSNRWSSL
Tyrosine-protein kinase Yes (Homo sapiens), sequence (P07947 whole entry, looked up): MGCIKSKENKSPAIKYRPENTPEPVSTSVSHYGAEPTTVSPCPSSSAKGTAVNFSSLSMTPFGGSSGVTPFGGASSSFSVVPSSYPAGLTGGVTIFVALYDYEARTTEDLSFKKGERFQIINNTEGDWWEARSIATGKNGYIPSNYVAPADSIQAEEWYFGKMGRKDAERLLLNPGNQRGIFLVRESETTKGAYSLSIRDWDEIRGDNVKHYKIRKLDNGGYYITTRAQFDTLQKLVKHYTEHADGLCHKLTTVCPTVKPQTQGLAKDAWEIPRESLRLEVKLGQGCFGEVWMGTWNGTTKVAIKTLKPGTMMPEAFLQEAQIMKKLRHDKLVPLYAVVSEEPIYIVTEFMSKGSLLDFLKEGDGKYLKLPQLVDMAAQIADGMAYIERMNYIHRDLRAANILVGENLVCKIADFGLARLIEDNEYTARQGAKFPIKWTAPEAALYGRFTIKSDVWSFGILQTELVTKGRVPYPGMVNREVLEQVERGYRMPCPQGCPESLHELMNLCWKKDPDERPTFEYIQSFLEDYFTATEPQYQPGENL
Glucagon-like peptide 1 receptor (Homo sapiens), sequence (P43220 whole entry, looked up): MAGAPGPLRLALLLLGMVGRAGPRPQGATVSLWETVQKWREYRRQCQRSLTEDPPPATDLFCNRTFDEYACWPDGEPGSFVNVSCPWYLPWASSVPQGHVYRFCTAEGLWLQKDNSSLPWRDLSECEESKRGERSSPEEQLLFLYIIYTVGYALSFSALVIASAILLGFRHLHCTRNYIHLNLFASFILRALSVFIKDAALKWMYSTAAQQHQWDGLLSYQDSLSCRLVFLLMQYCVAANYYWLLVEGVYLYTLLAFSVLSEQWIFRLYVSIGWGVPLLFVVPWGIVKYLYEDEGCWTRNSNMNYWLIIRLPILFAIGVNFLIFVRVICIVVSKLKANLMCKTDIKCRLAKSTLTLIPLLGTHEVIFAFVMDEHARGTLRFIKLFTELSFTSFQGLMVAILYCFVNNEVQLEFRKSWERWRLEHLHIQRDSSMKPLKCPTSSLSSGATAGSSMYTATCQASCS
Peptidyl-prolyl cis-trans isomerase NIMA-interacting 1 (Homo sapiens), sequence (Q13526 whole entry, looked up): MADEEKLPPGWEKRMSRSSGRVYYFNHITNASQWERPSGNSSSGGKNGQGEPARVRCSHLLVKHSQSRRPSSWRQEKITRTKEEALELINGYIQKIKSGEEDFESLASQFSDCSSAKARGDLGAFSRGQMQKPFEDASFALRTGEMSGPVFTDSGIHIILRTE

O=Nc1c(-c2c(O)[nH]c3ccccc23)[nH]c2ccccc12
inactive: outcome [1] | outcome [2] | outcome [3] | activation [4] -6% | outcome [5] | outcome [6] | Potency [7] | Potency [8] | Potency [9] | outcome [11] | outcome [12] | outcome [13] | outcome [14] | outcome [16] | outcome [18]
active: Potency [10] 11.2 µM | Potency [15] 0.772 µM | Potency [17] 10.7 µM | Potency [19] 10.3 µM
